Compound activity deposited in PubChem BioAssay by National Center for Advancing Translational Sciences (NCATS).
The list is not random: actives were taken first. Their share in the collection is about 9.2%.
FLuc counter – qHTS profiling assay for firefly luciferase inhibitor/activator using purifed enzyme and Km concentrations of substrates (counterscreen for miR-21 project); purified FLuc, Km substrates, luminescence inhibition; 360,000 compounds, 6.9% hits; Potency, µM (highest dose often 57.5 µM), most hits filed as inhibitors; Luciferin 4-monooxygenase (Photinus pyralis), P08659; further: nearly all actives have a fitted effect of over 55% in size
Target sequence (P08659 whole entry, looked up): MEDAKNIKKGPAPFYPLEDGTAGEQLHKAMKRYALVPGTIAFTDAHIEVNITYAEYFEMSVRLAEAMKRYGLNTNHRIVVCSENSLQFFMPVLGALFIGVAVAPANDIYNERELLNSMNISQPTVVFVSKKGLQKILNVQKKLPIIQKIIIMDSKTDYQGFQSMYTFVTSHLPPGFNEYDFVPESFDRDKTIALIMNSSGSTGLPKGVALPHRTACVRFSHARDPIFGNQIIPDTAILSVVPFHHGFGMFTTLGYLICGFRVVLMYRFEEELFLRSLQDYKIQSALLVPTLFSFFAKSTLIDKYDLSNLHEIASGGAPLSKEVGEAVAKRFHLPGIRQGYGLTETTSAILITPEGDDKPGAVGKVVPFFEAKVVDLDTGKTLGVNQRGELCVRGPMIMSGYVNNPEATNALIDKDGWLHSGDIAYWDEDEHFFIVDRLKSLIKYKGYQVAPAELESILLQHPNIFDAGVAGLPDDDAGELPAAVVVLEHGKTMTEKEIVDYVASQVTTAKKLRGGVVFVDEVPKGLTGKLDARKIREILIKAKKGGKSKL
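Biochemical qHTS of compounds, final roughly 60 µM downward over six points, against 10 nM purified firefly luciferase using Km concentrations of substrates (10 uM D-luciferin, 10 uM ATP) in Tris acetate pH 7.5 buffer; luminescence output.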
Rab9 prom act – qHTS Assay for Rab9 Promoter Activators. 320,000 compounds, 2.8% hits. Potency, µM (top dose mostly 9.22 µM), most hits filed as activators. Huh7 Rab9 promoter-luciferase reporter, luminescence, 24 h; further: nearly all actives have a fitted effect of over 60% in size
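Cells were plated at 1500 per well in reduced-serum medium with 10% FBS and left 2 h. Compound in DMSO was then added for 24 h at 37 °C. Reporter signal was read by luminescence after 10 min with luciferase detection reagent.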
NPC1 prom act – qHTS Assay for NPC1 Promoter Activators. Huh7 NPC1 promoter luciferase reporter, 24 h. Potency, µM (series often up to 9.22 µM), most hits filed as activators. 320,000 compounds, 2.4% hits; further: nearly all actives have a fitted effect of over 60% in size
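Stable NPC1-promoter luciferase Huh7 line; cpd (DMSO) 24 h, 37 °C, 5% CO2; Amplite luciferase reagent 10 min RT; luminescence readout. qHTS format.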
SMN2 splice enh – qHTS Assay for Enhancers of SMN2 Splice Variant Expression; HEK293 SMN2-luciferase splicing reporter, luminescence, 30-36 h; Potency, µM (doses to about 46.1 µM), hits mostly activators; 210,000 compounds, 2.8% hits; further: nearly all actives have a fitted effect of over 55% in size
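HEK293 cells carry an SMN2 […]–luciferase reporter in which exon 7 inclusion puts luciferase in frame. Cells were plated 10-12 h before compound addition, then incubated 30-36 h at 37C. ONE-Glo luminescence was read; sodium butyrate at 4.5 mM final served as control.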
ELG1 repair inh – qHTS screen for small molecules that inhibit ELG1-dependent DNA repair in human embryonic kidney (HEK293T) cells expressing luciferase-tagged ELG1; HEK293T ELG1-luciferase reporter, luminescence, 16 h; DNA damage induced by 5-fluorouridine; AID 504467, 2011; Potency, µM (series often up to 46.1 µM), usual class: inhibitors; 330,000 compounds, 2.3% hits; further: nearly all actives have a fitted effect of over 55% in size
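In this reporter screen, reduction of luminescence relative to DMSO vehicle indicated activity. Compounds and 5-fluorouridine were added together to 2,000 cells per well, incubated for 16 hr at 37 °C, then developed with ONE-Glo.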
ELG1 genotoxic – qHTS screen for small molecules that induce genotoxicity in human embryonic kidney (HEK293T) cells expressing luciferase-tagged ELG1; HEK293T ELG1-luciferase reporter, luminescence, 16 h; Potency, µM (doses to about 46 µM), most hits filed as activators; 330,000 compounds, 1.3% hits; AID 504466, 2011; further: nearly all actives have a fitted effect of over 60% in size
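DMSO vehicle served as control against compound-treated ELG1-luciferase HEK293T cells; exposure lasted 16 hr at 37 °C and 5% CO2, followed by ONE-Glo luminescence detection after 30 min.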
Hits are given with their value; [ ] = dose if it differs, or a comment. The call rests on the fitted dose curve; in most records, active means well fitted curve in the direction sought with a large enough effect; inconclusive means small, poorly fitted or top-dose-only effect, or another doubt; inactive means no such curve, though single readings can be large; an effect the other way counts as inactive or inconclusive.

Results for O=C(NC(=S)Nc1ccc(Br)cc1)C1CCC1 ?
FLuc counter: 19µM; Rab9 prom act: inactive; NPC1 prom act: inactive; ELG1 repair inh: inconclusive; ELG1 genotoxic: inconclusive

How did Cc1cccc(NC(=O)c2nc[nH]c2C(=O)N[C@@H](CCCCNC(=O)OC(C)(C)C)C(=O)OC(C)(C)C)c1 do in these assays?
FLuc counter: inactive; Rab9 prom act: inactive; NPC1 prom act: inactive; ELG1 repair inh: 15µM; ELG1 genotoxic: inactive

What do the screens show for `COc1ccc2nc(NCCCO)[nH]c2c1`?
FLuc counter: inactive; Rab9 prom act: inactive; NPC1 prom act: inactive; SMN2 splice enh: inactive; ELG1 repair inh: inactive; ELG1 genotoxic: inactive

What do the screens show for `Cc1nn(Cc2ccccc2)c(Cl)c1C(=O)NCCc1ccccc1`?
FLuc counter: 9.5µM; Rab9 prom act: 2.2µM; NPC1 prom act: 2.5µM; SMN2 splice enh: 14µM; ELG1 repair inh: inconclusive; ELG1 genotoxic: inconclusive

What do the screens show for `CC(=O)Nc1ccc2nc(SCc3ccccc3)sc2c1`?
FLuc counter: 13µM

How did Cc1ccc(C(NC(=O)c2cccc(S(=O)(=O)N3CCN(C)CC3)c2)c2ccccc2)cc1 (stereo not drawn) do in these assays?
Rab9 prom act: inactive; NPC1 prom act: inactive; ELG1 repair inh: inactive; ELG1 genotoxic: inactive

What do the screens show for `CCc1nnc(SCC(=O)Nc2nc(C)c(C(=O)N(C)C)s2)n1CC`?
FLuc counter: inactive; Rab9 prom act: inactive; NPC1 prom act: inactive; ELG1 repair inh: inactive; ELG1 genotoxic: inactive

How did CN(C)c1ccc(CNC(=O)c2ccc(NC(=O)c3nsc4ccccc34)cc2)cc1 do in these assays?
FLuc counter: 2.7µM

Results for O=C1CCC(O)CCN1CCSc1ccccc1 (stereo not drawn) ?
FLuc counter: inconclusive; Rab9 prom act: inconclusive; NPC1 prom act: inconclusive; ELG1 repair inh: inconclusive; ELG1 genotoxic: inactive

Results for C=CCn1cccc(C(=O)Nc2ccc(N(C)C)cc2)c1=O ?
FLuc counter: 8.49µM; Rab9 prom act: 3.98µM; NPC1 prom act: 3.55µM; ELG1 repair inh: inconclusive; ELG1 genotoxic: inconclusive

How did COCCNc1nc2ccccc2n1CC(=O)c1ccc(OC)c(OC)c1 do in these assays?
FLuc counter: inactive; Rab9 prom act: inactive; NPC1 prom act: inactive; ELG1 repair inh: inactive; ELG1 genotoxic: inactive

Results for COc1ccc(C(=O)Nc2cc3c(cc2C(=O)c2ccccc2Cl)OCCO3)cc1 ?
FLuc counter: inactive; SMN2 splice enh: inactive

How did O=[N+]([O-])c1c(Nc2ccccc2O)cc(Cl)c2nonc12 do in these assays?
FLuc counter: inactive; Rab9 prom act: inactive; NPC1 prom act: inactive; ELG1 repair inh: 26µM; ELG1 genotoxic: inactive

How did O=C(Nc1ncc(Cc2ccccc2Cl)s1)C1CCCO1 (stereo not drawn) do in these assays?
FLuc counter: 9.53µM; Rab9 prom act: 1.41µM; NPC1 prom act: 3.55µM; SMN2 splice enh: 12.6µM; ELG1 repair inh: inconclusive; ELG1 genotoxic: inconclusive

Results for COc1ccc(CCNC2CC(=O)N(C3CCCCC3)C2=O)cc1OC (stereo not drawn) ?
FLuc counter: inactive; Rab9 prom act: inactive; NPC1 prom act: inactive; SMN2 splice enh: inactive; ELG1 repair inh: inactive; ELG1 genotoxic: inactive

What do the screens show for `O=C(NC(=S)Nc1cccc(CO)c1)c1ccc(-c2ccccc2)cc1`?
FLuc counter: inconclusive; Rab9 prom act: 1.6µM; NPC1 prom act: 1µM; SMN2 splice enh: inconclusive; ELG1 repair inh: inactive; ELG1 genotoxic: inactive

How did O=S(=O)(Nc1ccc(-c2ccc(N3CCOCC3)nn2)cc1)c1ccc(Cl)c(Cl)c1 do in these assays?
FLuc counter: 24µM; Rab9 prom act: inactive; NPC1 prom act: inactive; ELG1 repair inh: inactive; ELG1 genotoxic: inactive

How did C[C@@H](C(=O)Nc1ccc2c(c1)OCCO2)n1c(=O)[nH]c2ccccc2c1=O do in these assays?
FLuc counter: 15.1µM; Rab9 prom act: inactive; NPC1 prom act: inactive; ELG1 repair inh: inconclusive; ELG1 genotoxic: inconclusive

How did COc1ccc(CCC(=O)NCc2nc3cccnc3n2Cc2ccc(OC)cc2)cc1 do in these assays?
FLuc counter: inactive

How did COc1ccccc1C(=O)NNC(=O)c1ccc(F)cc1 do in these assays?
FLuc counter: inconclusive; Rab9 prom act: inconclusive; NPC1 prom act: inactive; SMN2 splice enh: 11µM; ELG1 repair inh: inconclusive; ELG1 genotoxic: inconclusive

Results for O=C1/C(=C\Nc2ccc(OC(F)(F)F)cc2)CCN1c1ncccn1 ?
FLuc counter: inconclusive; Rab9 prom act: 2.51µM; NPC1 prom act: inconclusive; SMN2 splice enh: inactive; ELG1 repair inh: inconclusive; ELG1 genotoxic: 9.2µM

What do the screens show for `CCCn1c2ccccc2c2cnn(CC(=O)Nc3ccc(C)cc3Br)c(=O)c21`?
FLuc counter: inactive

What do the screens show for `COCCn1c(C)cc(C(=O)CSc2nnnn2C2CCCC2)c1C`?
FLuc counter: 0.085µM; Rab9 prom act: inconclusive; NPC1 prom act: 0.1µM; ELG1 repair inh: inconclusive; ELG1 genotoxic: inconclusive

Results for Cc1cccc(C)c1NC(=O)CNC(=O)c1cccc(S(=O)(=O)NCc2cccs2)c1 ?
Rab9 prom act: inactive; NPC1 prom act: inactive; ELG1 repair inh: inactive; ELG1 genotoxic: inactive

How did COc1cc(CNC(=O)c2ccccc2NC(=O)C2=C(C)OCCS2)cc(OC)c1OC do in these assays?
FLuc counter: inactive; Rab9 prom act: inactive; NPC1 prom act: inactive; ELG1 repair inh: inconclusive; ELG1 genotoxic: inactive

Results for CC(C)(C)n1ncc2c(=O)n(CC(=O)NCc3ccccc3Cl)cnc21 ?
FLuc counter: 3µM; Rab9 prom act: 0.4µM; NPC1 prom act: 0.4µM; SMN2 splice enh: 11µM; ELG1 repair inh: inconclusive; ELG1 genotoxic: inconclusive

How did CC12CC[C@@H]3c4ccc(OP(=O)(O)O)cc4CCC3C1CCC2=O (stereo partly drawn) do in these assays?
SMN2 splice enh: inactive[9.22 µM]

Results for CC(C)c1ccc(C(=O)Nc2nnc(S(=O)(=O)N3CCOCC3)s2)cc1 ?
FLuc counter: 16.9µM; Rab9 prom act: inactive; NPC1 prom act: inactive; ELG1 repair inh: inactive; ELG1 genotoxic: inactive

How did CCN(c1ccc(OC)cc1)S(=O)(=O)c1nnc(NC(=O)c2ccccc2C)s1 do in these assays?
FLuc counter: inactive
